The text below walks through data of PubChem BioAssay (NCATS).

Unmarked numbers belong to inactive results. Results filed as inconclusive are left out. The source made the active and inactive calls. Unless noted, calls come from the whole dose curve; as a rule, active = well fitted curve in either direction with a large enough effect (not every such curve was filed as active); inconclusive = small, poorly fitted or top-dose-only effect, or another doubt; inactive = flat fitted curve, though single readings scatter.

Experiment [1] addresses Lysosomal acid glucosylceramidase (Homo sapiens) (UniProt P04062). Briefly: Glucocerebrosidase-p2 (AID 348; in the data active = potency below about 10 µM; note: potency is the fitted concentration of half-maximal effect). The note with it: purified GBA, blue fluorogenic substrate, 40 min. The essentials:
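Normal human glucocerebrosidase (0.2 nM) with blue fluorogenic substrate (80 uM final) in citrate/phosphate pH 5.9 with 10mM sodium taurocholate, 0.01% tween-20; 40 min RT, NaOH/glycine stop; fluorescence Ex 365/Em 440; AC50 from a titration from 0.6 nM upwards.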

The target in experiment [2] is Cytochrome P450 1A2 (Homo sapiens) (UniProt P05177). In words: p450-cyp1a2 (AID 410; calls by dose curve; note: potency is the fitted concentration of half-maximal effect). To be noted: recombinant CYP1A2, luciferin-ME demethylation, luminescence; series mostly up to 57 µM. The essentials: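 20nM CYP1A2, 100uM Luciferin-ME (=Km), 100mM KPO4; cpd 10 min RT; +NADPH regen, 60 min RT; stop/detect 20 min; luminescence. Normalized to furafylline 57 uM = full inhibition.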
Chain of Cytochrome P450 1A2 (Homo sapiens) (P05177 whole entry, looked up): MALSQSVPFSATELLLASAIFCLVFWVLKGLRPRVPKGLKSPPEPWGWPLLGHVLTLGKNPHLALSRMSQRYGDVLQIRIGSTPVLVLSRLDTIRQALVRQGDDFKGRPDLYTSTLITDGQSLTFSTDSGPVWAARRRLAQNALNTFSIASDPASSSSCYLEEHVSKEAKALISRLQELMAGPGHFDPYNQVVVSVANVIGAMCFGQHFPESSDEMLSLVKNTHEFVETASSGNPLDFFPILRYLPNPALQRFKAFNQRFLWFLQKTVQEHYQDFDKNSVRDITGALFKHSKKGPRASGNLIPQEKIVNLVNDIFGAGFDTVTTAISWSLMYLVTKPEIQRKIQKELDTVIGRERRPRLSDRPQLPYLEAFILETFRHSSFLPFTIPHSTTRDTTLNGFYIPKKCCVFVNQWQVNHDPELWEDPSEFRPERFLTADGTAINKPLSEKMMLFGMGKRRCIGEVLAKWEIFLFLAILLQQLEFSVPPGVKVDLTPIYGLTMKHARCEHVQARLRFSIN

The nature of experiment [3]: NFAT Signaling Pathway (AID 444).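 Note: carbachol stimulus at about its EC50 of 1 µM final; % is set by controls: 0 for no effect and ±100 for the full control effect.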 The note with it: Jurkat NFAT-bla M1, carbachol, beta-lactamase ratio, 5 h; at 7.69 µM (top of the series) unless noted. The essentials: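 Jurkat cells with NFAT-driven β-lactamase reporter and co-expressed M1 receptor, stimulated with carbachol (final 1 uM, ~EC50), compound titration, 5 h at 37 °C. CCF4 loaded 1 h at RT; 460/530 nm ratio gave %activity and AC50.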

Experiment [4] in a line: Stat Signaling Pathway (AID 446).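 Note: ME-180 cervical cancer cells given 40 pM IL-6 alongside compound; SIE-controlled beta-lactamase reporter measured as 460/530 nm FRET emission ratio; % is set by controls: 0 for no effect and ±100 for the full control effect.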 To be noted: ME-180 SIE beta-lactamase reporter, IL-6 stimulated, 5 h; at 7.69 µM (top of the series) unless noted. Put shortly:
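Normalization used AC90 stimulation (300 pM IL-6) and AC90 inhibition (125 nM pan-JAK inhibitor at 40 pM IL-6). The underlying signal is SIE-driven beta-lactamase in ME-180 cells after 5 h IL-6 exposure with compound.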

Experiment [5] has as its target Glucocorticoid receptor (Homo sapiens) (UniProt P04150). Briefly: GR-GFP Redistribution (AID 450;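 active = compounds whose dose series gives a full or clear partial fitted curve of increased nuclear translocation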; note: potency is the fitted concentration of half-maximal effect). To be noted: U2OS GR-GFP nuclear translocation, laser cytometry, 2 h.
The target is the same in experiment [6]. Briefly: GR-EFC Redistribution (AID 451; calls by dose curve; note: potency is the fitted concentration of half-maximal effect). To be noted: CHO-K1 GR-EFC translocation, beta-gal luminescence, 2 h. Put shortly:
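CHO-K1 cells expressing nuclear EA and GR-ED fragments of b-gal; compounds titrated up to 46 uM final, 2 h at 37 C. GR nuclear translocation read as complemented b-gal luminescence after 1 h RT detection.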

Experiment [7] concerns the target Mitogen-activated protein kinase 10 (Mus musculus) (UniProt Q61831). In words: JNK3 AlphaScreen Assay (AID 530).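 Note: kinase came from lysate of stimulated human HepG2 cells; signal reports phosphorylation of biotinylated GST-cJun 1-79 at Ser73 with 10 µM ATP; % is set by controls: 0 for no effect and ±100 for the full control effect.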 To be noted: JNK3 lysate, c-Jun phosphorylation; series mostly up to 57.1 µM. The essentials:
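HepG2 lysate (IL-1b/TNFa pre-activated) + biotin-GST-cJun 1-79 + anti-pSer73 cJun; cpd titration, 15 min RT; ATP 10 uM start; Tris pH 7.6, MgCl2, DTT, vanadate; beads in EDTA buffer; AlphaScreen.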
(In general: Bead proximity is the source of the signal in Alpha formats.)

Experiment [8] addresses Cytochrome P450 3A4 (Homo sapiens) (UniProt P08684). In words: qHTS Assay for Activators of Cytochrome P450 3A4 (AID 885; active = well fitted curve in the direction sought with a large enough effect; an effect the other way counts as inactive or inconclusive; note: nearly all actives have a fitted effect of over 65% in size). The note with it: recombinant CYP3A4, Luciferin-PPXE luminescence, 60 min; series mostly up to 57.1 µM. The essentials: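 Human CYP3A4 dealkylates Luciferin-PPXE to luciferin, which luciferase detection converts to light. Substrate was at its KM (25uM), buffer 200mM KPO4, reaction 60 min at RT.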
Background: qHTS replaces the single test concentration by a dilution series.

The target of experiment [9] is Dual specificity protein kinase CLK4 (Homo sapiens) (UniProt Q9HAZ1). Briefly: qHTS Assay for Inhibitors of CDC-like Kinase 4 (ADP-FP Assay) (AID 1795; active = well fitted curve in the direction sought with a large enough effect; an effect the other way counts as inactive or inconclusive;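 note: recombinant human CLK4 phosphorylating RS repeat peptide at 1 µM ATP; % is set by controls: 0 for no effect and ±100 for the full control effect; nearly all actives have a fitted effect of over 60% in size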). The note with it: Transcreener ADP fluorescence polarization; series mostly up to 50 µM. The essentials:
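Recombinant Clk4 (6.25 nM) phosphorylated 100 uM RS repeat peptide with 1 uM ATP in 25 mM Tris pH 7.5, 10 mM MgCl2, 0.5 mM EGTA, 2.5 mM DTT, 0.01% Triton X-100 for 1 h. ADP was detected by Transcreener ADP2 competitive fluorescence polarization after 30 min at room temperature.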

Experiment [10] has as its target Ubiquitin carboxyl-terminal hydrolase 1 (Homo sapiens) (UniProt O94782). In words: Inhibitors of USP1/UAF1: Pilot qHTS (AID 504865; active = well fitted curve in the direction sought with a large enough effect; an effect the other way counts as inactive or inconclusive; note: nearly all actives have a fitted effect of over 35% in size; note: potency is the fitted concentration of half-maximal effect). The note with it: purified USP1/UAF1, Ub-rhodamine cleavage fluorescence; series mostly up to 54.9 µM. The essentials:
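USP1/UAF1 complex at 1 nM preincubated 15 min at room temperature with compound, then Ub-Rho substrate added at 150 nM final. Fluorescence (480/540 nm) read kinetically in 50 mM HEPES pH 7.8, 0.5 mM EDTA, 1 mM TCEP, 0.1 mg/ml BSA, 0.01% Tween-20.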

Experiment [11] in a line: Primary qHTS for small molecule stabilizers of the endoplasmic reticulum resident proteome: Secreted ER Calcium Modulated Protein (SERCaMP) assay (AID 1508630; active = well fitted curve in the direction sought with a large enough effect; an effect the other way counts as inactive or inconclusive; note: % is set by controls: 0 for no effect and ±100 for the full control effect). The note with it: SH-SY5Y GLuc-SERCaMP (Gaussia luciferase released on ER calcium loss) secretion, thapsigargin, luminescence; series mostly up to 38.4 µM. Put shortly:
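The SH-SY5Y reporter protocol was run at 3 concentrations up to 38.3 uM (primary) or 11 concentrations (follow-up): 16 h compound, 100 nM thapsigargin for 4 h, then extracellular luciferase luminescence.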

The nature of experiment [12]: AP1 Signaling Pathway (AID 357). The note with it: ME-180 (cervical carcinoma) AP-1-bla reporter, EGF-induced, beta-lactamase ratio, 5 h; at 7.69 µM (top of the series) unless noted. The essentials:
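First, ME-180 AP-1-bla cells were cultured overnight at 37 °C in low-serum Opti-MEM. Next, titrated compounds with EC50 EGF were incubated 5 hours. Finally, CCF4 was added for 2.5 hours and the 460/530 nm ratio recorded.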

Experiment [13] concerns the target Cytochrome P450 2C19 (Homo sapiens) (UniProt P33261). In words: qHTS Assay for Inhibitors and Substrates of Cytochrome P450 2C19 (AID 899; active = well fitted curve in the direction sought with a large enough effect; an effect the other way counts as inactive or inconclusive; note: potency is the fitted concentration of half-maximal effect; nearly all actives have a fitted effect of over 60% in size). The note with it: recombinant CYP2C19, luciferin-H EGE luminescence; series mostly up to 57.1 µM. The essentials:
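5 nM human CYP2C19 with 10uM Luciferin-H EGE (at KM) in 50mM KPO4, compound preincubated 10 min at 37C, then NADPH regeneration for 60 min at 37C. Luciferin read by luminescence after detection reagent; normalized to 57uM ketoconazole as full inhibition.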

Experiment [14] concerns the target 3',5'-cyclic-AMP phosphodiesterase 4B (Homo sapiens) (UniProt Q07343). Briefly: qHTS Assay for Inhibitors of PDE-IV (AID 607; active = well fitted activation curve with a large enough effect in the main read-out, with a control signal flat, not every such curve was filed as active; note: % of control where 0% means no effect). The note with it: HEK293 ACTOne CNG channel cells, membrane potential fluorescence; series mostly up to 22.9 µM. The essentials:
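HEK293 ACTOne cells with CNG channel (1000/well), endogenous PDE4; membrane potential dye, compounds up to 22.9 uM final. Fluorescence Ex 535/Em 590; RO 20-1724 (100 uM final) as reference.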

A short description of experiment [15]: Confirmation and Secondary Assay for Modulators of Hemoglobin Beta Chain Splicing at IVS2 654 locus (AID 910; active = well fitted curve in the direction sought with a large enough effect; an effect the other way counts as inactive or inconclusive;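 note: HeLa cells stably carrying EGFP split by mutant beta-globin IVS2-654 intron; % of control where 0% means no effect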). The note with it: HeLa EGFP-654 splicing reporter, GFP fluorescence, 48 h; series mostly up to 38.3 µM. The essentials:
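HeLa cells stably expressing EGFP interrupted by β-globin IVS2-654 intron, seeded overnight in Opti-MEM/2% FCS, then treated 2 days at 37 °C. Restored splicing read as total peak GFP intensity per well by laser scanning cytometry (488 nm excitation, 500–520 nm emission); 500 nM antisense PNA as control.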

A short description of experiment [16]: Confirmation and Secondary Assay for Modulators of Hemoglobin Beta Chain Splicing at IVS2 705 locus (AID 930; active = well fitted curve in the direction sought with a large enough effect; an effect the other way counts as inactive or inconclusive; note: % of control where 0% means no effect). The note with it: HeLa EGFP-705 splicing reporter, GFP fluorescence, 48 h; series mostly up to 38.3 µM. The essentials: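 HeLa cells stably carrying EGFP interrupted by mutant beta-globin intron 2 (IVS2-705) treated 2 days at 37C with compound; 500 nM antisense PNA as control. Correct splicing read as total peak GFP intensity per well by laser-scanning cytometry.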

Experiment [17] has as its target Cytochrome P450 2C9 (Homo sapiens) (UniProt P11712). Briefly: qHTS Assay for Inhibitors and Substrates of Cytochrome P450 2C9 (AID 883; active = well fitted curve in the direction sought with a large enough effect; an effect the other way counts as inactive or inconclusive; note: % is set by controls: 0 for no effect and ±100 for the full control effect; nearly all actives have a fitted effect of over 60% in size). To be noted: recombinant CYP2C9, luciferin-H luminescence, 60 min; series mostly up to 57.1 µM. Put shortly: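 Human CYP2C9 (10nM) with Luciferin-H at 100uM (its KM) in 25mM KPO4; compound preincubated 10 min at 37C, then NADPH regeneration for 60 min at 37C. Luciferin read by luminescence after detection reagent; normalized to 57uM sulphaphenazole as full inhibition.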

Chain of Lysosomal acid glucosylceramidase (Homo sapiens) (P04062 whole entry, looked up): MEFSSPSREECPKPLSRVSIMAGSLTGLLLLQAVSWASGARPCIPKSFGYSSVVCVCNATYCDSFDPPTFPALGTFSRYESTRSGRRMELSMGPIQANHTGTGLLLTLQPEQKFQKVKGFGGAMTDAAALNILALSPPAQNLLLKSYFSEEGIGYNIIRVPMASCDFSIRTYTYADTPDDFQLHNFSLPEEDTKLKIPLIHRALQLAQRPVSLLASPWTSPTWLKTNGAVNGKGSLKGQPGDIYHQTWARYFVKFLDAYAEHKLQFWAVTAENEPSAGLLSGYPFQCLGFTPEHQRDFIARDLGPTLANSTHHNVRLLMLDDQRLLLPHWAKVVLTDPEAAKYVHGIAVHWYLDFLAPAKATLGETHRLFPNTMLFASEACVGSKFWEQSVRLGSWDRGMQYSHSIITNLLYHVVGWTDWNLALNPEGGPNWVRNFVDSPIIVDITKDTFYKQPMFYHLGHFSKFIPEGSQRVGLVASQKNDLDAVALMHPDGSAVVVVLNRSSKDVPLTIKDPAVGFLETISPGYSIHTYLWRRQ
Chain of Cytochrome P450 3A4 (Homo sapiens) (P08684 whole entry, looked up): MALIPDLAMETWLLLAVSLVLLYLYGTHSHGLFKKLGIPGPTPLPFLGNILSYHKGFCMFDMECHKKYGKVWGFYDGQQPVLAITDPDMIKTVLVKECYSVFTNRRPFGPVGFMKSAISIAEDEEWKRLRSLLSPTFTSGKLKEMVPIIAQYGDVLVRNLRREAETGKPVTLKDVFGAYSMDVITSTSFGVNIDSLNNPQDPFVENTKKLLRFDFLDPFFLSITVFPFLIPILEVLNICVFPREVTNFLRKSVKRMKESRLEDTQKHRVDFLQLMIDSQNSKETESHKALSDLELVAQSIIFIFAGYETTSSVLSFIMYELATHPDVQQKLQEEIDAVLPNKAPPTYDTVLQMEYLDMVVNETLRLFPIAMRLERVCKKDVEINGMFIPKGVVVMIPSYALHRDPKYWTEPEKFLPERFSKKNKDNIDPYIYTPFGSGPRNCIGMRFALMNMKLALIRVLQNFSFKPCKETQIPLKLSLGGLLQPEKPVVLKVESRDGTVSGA
Chain of Ubiquitin carboxyl-terminal hydrolase 1 (Homo sapiens) (O94782 whole entry, looked up): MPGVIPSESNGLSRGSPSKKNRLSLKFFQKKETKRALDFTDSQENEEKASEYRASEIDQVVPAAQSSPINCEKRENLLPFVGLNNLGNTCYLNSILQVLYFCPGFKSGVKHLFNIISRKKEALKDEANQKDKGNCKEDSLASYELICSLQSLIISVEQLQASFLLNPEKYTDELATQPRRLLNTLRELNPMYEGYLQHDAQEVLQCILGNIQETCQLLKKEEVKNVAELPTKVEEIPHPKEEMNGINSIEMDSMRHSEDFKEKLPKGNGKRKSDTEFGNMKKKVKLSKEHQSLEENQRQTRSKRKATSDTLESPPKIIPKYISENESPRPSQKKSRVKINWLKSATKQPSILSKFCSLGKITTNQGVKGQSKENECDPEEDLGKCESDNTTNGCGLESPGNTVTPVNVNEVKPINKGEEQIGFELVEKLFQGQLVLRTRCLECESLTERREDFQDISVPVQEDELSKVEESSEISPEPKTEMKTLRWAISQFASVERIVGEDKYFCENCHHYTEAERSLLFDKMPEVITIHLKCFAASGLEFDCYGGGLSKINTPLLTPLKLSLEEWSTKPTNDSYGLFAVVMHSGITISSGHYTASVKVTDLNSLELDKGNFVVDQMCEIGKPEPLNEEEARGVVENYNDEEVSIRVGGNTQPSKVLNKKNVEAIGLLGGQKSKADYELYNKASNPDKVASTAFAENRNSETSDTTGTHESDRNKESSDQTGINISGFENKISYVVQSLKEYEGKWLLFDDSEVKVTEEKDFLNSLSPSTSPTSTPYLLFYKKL
Chain of Glucocorticoid receptor (Homo sapiens) (P04150 whole entry, looked up): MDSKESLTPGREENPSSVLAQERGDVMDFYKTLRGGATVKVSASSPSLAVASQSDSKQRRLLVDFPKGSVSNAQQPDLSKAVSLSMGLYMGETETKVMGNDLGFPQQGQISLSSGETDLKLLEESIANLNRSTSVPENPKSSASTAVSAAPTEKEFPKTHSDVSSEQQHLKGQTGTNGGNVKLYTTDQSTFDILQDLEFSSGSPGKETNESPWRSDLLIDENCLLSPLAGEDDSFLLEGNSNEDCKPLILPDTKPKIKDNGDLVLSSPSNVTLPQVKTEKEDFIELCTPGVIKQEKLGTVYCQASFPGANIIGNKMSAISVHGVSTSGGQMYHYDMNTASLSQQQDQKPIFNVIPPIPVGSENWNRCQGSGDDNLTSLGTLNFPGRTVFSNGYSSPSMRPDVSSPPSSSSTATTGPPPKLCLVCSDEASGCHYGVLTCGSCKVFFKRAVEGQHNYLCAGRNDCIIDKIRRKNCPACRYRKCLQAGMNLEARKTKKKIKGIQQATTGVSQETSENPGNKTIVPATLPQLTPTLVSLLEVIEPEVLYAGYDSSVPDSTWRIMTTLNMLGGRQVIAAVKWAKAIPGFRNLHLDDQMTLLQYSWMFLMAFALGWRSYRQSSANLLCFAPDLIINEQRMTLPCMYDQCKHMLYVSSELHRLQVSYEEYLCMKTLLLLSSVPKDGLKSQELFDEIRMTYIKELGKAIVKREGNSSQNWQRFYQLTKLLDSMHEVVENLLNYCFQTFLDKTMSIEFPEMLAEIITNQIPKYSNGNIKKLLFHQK
Chain of 3',5'-cyclic-AMP phosphodiesterase 4B (Homo sapiens) (Q07343 whole entry, looked up): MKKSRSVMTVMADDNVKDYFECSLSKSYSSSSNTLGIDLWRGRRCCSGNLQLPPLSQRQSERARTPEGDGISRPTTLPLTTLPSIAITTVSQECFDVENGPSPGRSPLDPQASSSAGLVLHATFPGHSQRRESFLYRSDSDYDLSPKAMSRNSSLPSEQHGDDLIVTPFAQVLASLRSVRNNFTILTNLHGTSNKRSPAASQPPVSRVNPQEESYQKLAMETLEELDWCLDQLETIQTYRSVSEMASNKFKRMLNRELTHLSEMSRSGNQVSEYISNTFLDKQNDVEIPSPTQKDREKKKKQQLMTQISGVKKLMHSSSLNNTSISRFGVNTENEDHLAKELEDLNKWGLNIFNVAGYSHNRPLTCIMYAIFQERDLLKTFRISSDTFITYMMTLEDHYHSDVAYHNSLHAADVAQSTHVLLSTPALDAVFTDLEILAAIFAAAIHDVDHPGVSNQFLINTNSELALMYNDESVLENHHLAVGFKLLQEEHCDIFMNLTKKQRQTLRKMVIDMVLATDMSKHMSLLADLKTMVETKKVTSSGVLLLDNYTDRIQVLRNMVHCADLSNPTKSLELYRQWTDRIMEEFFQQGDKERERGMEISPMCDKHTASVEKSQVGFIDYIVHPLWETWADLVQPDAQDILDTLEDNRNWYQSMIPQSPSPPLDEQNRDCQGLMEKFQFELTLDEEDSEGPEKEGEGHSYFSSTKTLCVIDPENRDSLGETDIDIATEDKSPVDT
Chain of Cytochrome P450 2C19 (Homo sapiens) (P33261 whole entry, looked up): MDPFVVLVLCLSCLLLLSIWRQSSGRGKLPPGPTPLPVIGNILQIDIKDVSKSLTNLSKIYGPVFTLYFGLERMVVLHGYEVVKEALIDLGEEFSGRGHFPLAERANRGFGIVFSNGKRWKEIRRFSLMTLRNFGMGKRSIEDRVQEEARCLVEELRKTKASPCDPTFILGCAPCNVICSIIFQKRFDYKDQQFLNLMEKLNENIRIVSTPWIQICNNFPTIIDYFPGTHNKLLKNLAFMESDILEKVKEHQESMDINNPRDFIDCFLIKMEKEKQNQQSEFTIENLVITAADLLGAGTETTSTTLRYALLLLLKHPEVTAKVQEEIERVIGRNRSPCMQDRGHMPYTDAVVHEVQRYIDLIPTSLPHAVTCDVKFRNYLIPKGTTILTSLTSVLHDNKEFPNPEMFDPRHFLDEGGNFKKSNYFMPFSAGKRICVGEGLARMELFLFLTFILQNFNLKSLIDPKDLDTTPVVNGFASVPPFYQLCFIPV
Chain of Cytochrome P450 2C9 (Homo sapiens) (P11712 whole entry, looked up): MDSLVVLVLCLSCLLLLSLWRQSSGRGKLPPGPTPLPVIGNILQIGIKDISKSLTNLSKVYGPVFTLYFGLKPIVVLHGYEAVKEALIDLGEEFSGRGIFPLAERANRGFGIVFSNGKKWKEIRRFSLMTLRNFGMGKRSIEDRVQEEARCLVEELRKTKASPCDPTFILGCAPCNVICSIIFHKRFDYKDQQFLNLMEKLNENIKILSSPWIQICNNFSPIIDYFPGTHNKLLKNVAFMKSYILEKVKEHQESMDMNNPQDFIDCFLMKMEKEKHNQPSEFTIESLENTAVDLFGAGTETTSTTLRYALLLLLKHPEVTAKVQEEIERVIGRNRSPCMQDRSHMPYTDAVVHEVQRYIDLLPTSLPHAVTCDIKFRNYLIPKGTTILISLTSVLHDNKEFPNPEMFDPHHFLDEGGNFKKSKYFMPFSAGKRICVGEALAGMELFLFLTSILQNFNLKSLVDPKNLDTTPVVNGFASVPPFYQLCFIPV

On to `COc1ccccc1-c1nc(NCc2cccs2)c2ccccc2n1`, for which the Potency in experiment [1] is greater than 11.4 µM; in experiment [2] it was 0.631 µM (active); in experiment [5], greater than 46 µM; in [6] it was greater than 46 µM; in experiment [10] it was 15.8 µM (active). The activity change, negative = inhibition in experiment [3] is -14.6%. The activity, negative = inhibition in [4] was 21.2%. For the same compound, the Potency entry in [7], in experiment [8] and in [9] was “inactive” in each case. Moreover, the outcome in experiment [11] was inactive.

On to `O=c1c(CCc2ccccc2)nc2cnc(N3CCOCC3)nc2n1Cc1ccc(F)cc1`, for which the Potency in experiment [1] is greater than 11.4 µM; in experiment [2], 10 µM (active); in [5], greater than 9.22 µM; in experiment [6], greater than 46 µM. Moreover, the figures for the activity change, negative = inhibition in [12] and in [3] were -10.7% and -2.42%, respectively. For the same compound, the activity, negative = inhibition in experiment [4] is 17.6%. Besides, in experiment [7], the Potency entry is “inactive”. In experiment [11], the result was inactive.

As for `N#Cc1cccc(-c2nc(NCc3ccccc3)c3ccccc3n2)c1`, the Potency in experiment [1] is greater than 11.4 µM; in experiment [2] it was 0.398 µM (active); in [5] it was greater than 46 µM; in experiment [6] it was greater than 46 µM; in experiment [13], 6.31 µM (active); in experiment [10], 15.8 µM (active). Besides, the results for the activity change, negative = inhibition in [12] and in experiment [3] were -14.6% and -13.5%, respectively. The activity, negative = inhibition in experiment [4] was -8.06%. Also, the Potency result in [7] and in [8] was “inactive” throughout. Moreover, the result in [11] was inactive.

Turning to `c1cncc(-c2ccc3ncnc(N4CCNCC4)c3c2)c1`, the Potency in experiment [1] is greater than 11.4 µM; in experiment [2], 1.26 µM (active); in experiment [5], greater than 46 µM; in experiment [6], greater than 46 µM. Besides, the activity change, negative = inhibition is 8.97% in [12] and 26.4% in [3]. For the same compound, the activity, negative = inhibition in experiment [4] is 0.928%. In addition, the Potency result in experiment [7], in experiment [14], in experiment [8], in experiment [15] and in [10] was “inactive” in each case. Also, the outcome in [16] and in [11] was inactive.

`O=c1cnc2cnc(N3CCOCC3)nc2n1Cc1ccc(F)cc1`: the Potency in experiment [1] is greater than 11.4 µM; in experiment [2] it was 3.98 µM (active); in experiment [5] it was greater than 9.22 µM; in [6], greater than 46 µM; in [13] it was 3.98 µM (active). The activity change, negative = inhibition in experiment [12] is -5.88%; in experiment [3], -6.28%. In addition, the activity, negative = inhibition in [4] is 6.58%. The Potency entry in [7], in [14] and in [8] was “inactive” in each case. In experiment [11], the result was inactive.

As for `COc1ccc(-n2c(=O)c(-c3cn(C)c4ccccc34)nc3cncnc32)cc1`, the Potency in [1] is greater than 11.4 µM; in [2], 0.316 µM (active); in [5], greater than 9.22 µM; in experiment [6] it was greater than 46 µM. The results for the activity change, negative = inhibition in experiment [12] and in experiment [3] were -24.9% and 6.02%, respectively. The activity, negative = inhibition in experiment [4] is -19.8%. Besides, the Potency entry in [7], in experiment [14], in experiment [17] and in experiment [8] was “inactive” each time. In addition, in experiment [11], the outcome was inactive.
